# Laboratory results published in PubChem BioAssay AID504900 (The Scripps Research Institute Molecular Screening Center, 2011).
# Some of the results follow. Unmarked numbers belong to inactive results. Active and inactive are the calls of the source. Cut-off read from the data, not from the text of the source: active = inhibition above about 32%; inactive = the rest.
# Target: Mu-type opioid receptor (Homo sapiens) + Delta-type opioid receptor (Homo sapiens) (UniProt P35372+P41143)
# Assay: inverse agonists of MOR-DOR heterodimerization, confirmation, cell-based, luminescence (AID 504900);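 note: 0% = cells with DMSO and 100% = wells lacking cells with DMSO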
# Details: cells expressing OPRM1/OPRD1 heterodimer, at 9.3 µM, hits give high values
# Mu-type opioid receptor (Homo sapiens) + Delta-type opioid receptor (Homo sapiens), sequence (P35372 whole entry, looked up): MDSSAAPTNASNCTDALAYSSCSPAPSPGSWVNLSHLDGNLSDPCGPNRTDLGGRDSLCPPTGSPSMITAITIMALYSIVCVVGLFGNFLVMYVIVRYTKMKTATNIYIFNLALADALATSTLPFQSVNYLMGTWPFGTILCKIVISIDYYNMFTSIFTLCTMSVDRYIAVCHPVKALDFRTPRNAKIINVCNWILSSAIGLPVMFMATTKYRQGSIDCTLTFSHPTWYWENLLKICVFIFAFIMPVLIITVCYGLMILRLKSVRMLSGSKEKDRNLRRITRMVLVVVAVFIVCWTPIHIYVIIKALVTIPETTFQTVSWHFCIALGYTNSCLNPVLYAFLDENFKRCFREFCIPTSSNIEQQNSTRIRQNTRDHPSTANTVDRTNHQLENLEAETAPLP
# Mu-type opioid receptor (Homo sapiens) + Delta-type opioid receptor (Homo sapiens), sequence (P41143 whole entry, looked up): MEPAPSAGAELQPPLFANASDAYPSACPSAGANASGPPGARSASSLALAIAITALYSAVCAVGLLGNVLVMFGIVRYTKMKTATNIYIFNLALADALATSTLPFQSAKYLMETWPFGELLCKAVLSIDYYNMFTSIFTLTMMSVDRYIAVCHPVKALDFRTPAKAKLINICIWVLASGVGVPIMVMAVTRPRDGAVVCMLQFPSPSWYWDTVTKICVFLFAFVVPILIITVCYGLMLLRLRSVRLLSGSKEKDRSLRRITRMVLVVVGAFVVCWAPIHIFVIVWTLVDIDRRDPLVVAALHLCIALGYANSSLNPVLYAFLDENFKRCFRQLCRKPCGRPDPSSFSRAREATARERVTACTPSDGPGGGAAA
row,SMILES,inhibition
1,Cc1ccc(C(=O)CNc2ccc(F)cc2)cc1,-20%
2,CSCCC(NC(=O)COc1ccccc1)C(=O)OCC(=O)c1cc2ccccc2o1 (centres undefined),37.5% (active)
3,CCOC(=O)CN1C(=O)C(=O)c2cc(C)ccc21,-25.7%
4,Cc1cccc2c1N(CC(=O)OC(C)C)C(=O)C2=O,-138%
5,O=C1C(=O)N(c2ccccc2)c2ccccc21,-11.8%
6,Cc1ccc(NNC(=O)c2cccs2)cc1Cl,-17.7%
7,CC(C)OC(=O)CN1C(=O)C(=O)c2ccccc21,-355%
8,Cc1cccc(N=Nc2c(O)[nH]c3ccc(F)cc23)c1,20.6%
9,Oc1ccc(N=Nc2nccs2)c(O)c1,12.6%
10,O=[N+]([O-])/C=C/c1ccc2c(ccn2Cc2ccccc2)c1,-234%
11,O=C(CCl)NNc1cccc(Cl)n1,69.8% (active)
12,C=CCn1c(N)c(C(=O)OCC(C)C)c2nc3ccccc3nc21,14.8%
13,Cc1ccc2c(c1)C(O)(CC(=O)c1cccnc1)C(=O)N2 (centres undefined),22.7%
14,CCOc1ccc(NC(=O)c2cccc3c2C(=O)N(CC2CCCO2)C3)cc1 (centres undefined),-4.18%
15,CCCCC(=O)NNC(=S)NC(=O)C(c1ccccc1)c1ccccc1,-427%
16,CN(c1ccccc1)S(=O)(=O)c1ccc(NC(=O)COc2ccccc2)cc1,-21.8%
17,CN(C)/C=C1/Nc2ccccc2C1=O,-27.4%
18,CCOC(=O)CN1C(=O)C(O)(CC(=O)c2ccccn2)c2ccccc21 (centres undefined),24.7%
19,CN(O)C(=S)c1ccccc1,16.7%
20,Cc1cccc(C)c1NC(=O)C(Cl)C(=O)c1ccccc1 (centres undefined),-42.6%
21,N#CC1=C(N)C(C#N)(C#N)[C@H](c2ccsc2)[C@H]2COCC=C12,-0.3%
22,COC(=O)Cc1c(-c2[nH]c3ccccc3c2CC(=O)OC)[nH]c2ccccc12,-123%
23,O=C1C(=O)N(CC2COc3ccccc3O2)c2ccccc21 (centres undefined),15.2%
24,COc1cc(NS(=O)(=O)c2ccc3ccccc3c2)c2ncccc2c1,-82.7%
